Reference: PubChem BioAssay AID743364 (National Center for Advancing Translational Sciences (NCATS), 2014)
Activity calls are given as the source filed them. Calls come from the whole dose curve; as a rule, active = well fitted curve in the direction sought with a large enough effect; inactive = no such curve, though single readings can be large or run the other way.

Assay: qHTS profiling of inhibitors of Plasmodium falciparum (3D7) proliferation (acoustic dispense)
Settings: P. falciparum 3D7 in erythrocytes, SYBR Green, 72 h; series mostly up to 49.8 µM

Row | SMILES | outcome
1 | CCNC(=O)c1noc(-c2cc(C(C)C)c(O)cc2O)c1-c1ccc(CN2CCOCC2)cc1 | inactive
2 | CCc1nc(N)nc(N)c1-c1ccc(Cl)cc1 | inactive
3 | COc1cc(C)c2c(Oc3cccc(C(F)(F)F)c3)c(OC)cc(NCCCC(C)N)c2n1 (stereo unspecified) | inactive
4 | C=CCNC1=C2C[C@@H](C)C[C@H](OC)[C@@H](O)[C@@H](C)C=C(C)[C@H](OC(N)=O)[C@@H](OC)C=CC=C(C)C(=O)NC(=CC1=O)C2=O | inactive
5 | C=C[C@@H]1CN2CC[C@@H]1C[C@H]2[C@H](O)c1ccnc2ccc(OC)cc12 | inactive
6 | Cc1nc2cnc3ccc(C#Cc4cccnc4)cc3c2n1-c1ccc(C(C)(C)C#N)cc1 | inactive
7 | C#Cc1cccc(Nc2ncnc3cc(OC)c(OCCCCCCC(=O)NO)cc23)c1 | inactive
8 | C[C@H]1Cc2c([nH]c3cc(Cl)c(F)cc23)[C@@]2(N1)C(=O)Nc1ccc(Cl)cc12 | inactive
9 | CN(C(=O)OC(C)(C)C)[C@@H](Cc1ccc(O[S+](=O)([O-])c2cccc3cnccc23)cc1)C(=O)N1CCN(C(=O)OCc2ccccc2)CC1 | inactive
10 | COC1=C2C[C@@H](C)C[C@H](OC)[C@@H](O)[C@@H](C)C=C(C)[C@H](OC(N)=O)[C@@H](OC)C=CC=C(C)C(=O)NC(=CC1=O)C2=O | inactive
11 | Nc1cccc(-c2csc(NC(=O)CCCCCCC(=O)NO)n2)c1 | inactive
